# Compound activity as filed in PubChem BioAssay.
# EPAC1 agonist: agonists of human EPAC1; O95398; EPAC1 agonist qHTS, biochemical assay; response scale: 100% = response to 6.5 mM cAMP; Potency, µM (series often up to 154 µM), for the others: at the top dose activation, actives largely listed as activators; 360,000 tested, 0.073% active; AID 720707; note: nearly all actives have a fitted effect of over 60% in size
#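 Normalized to 6.5 mM cAMP, activity reflects EPAC1-catalysed release of BODIPY-GDP from Rap1B, followed kinetically over 30 min at 480 nm excitation, 540 nm emission. Reaction contained 100 nM EPAC1, 250 nM Rap1B-BODIPY-GDP, 50 uM GDP.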
# ALOX12 inh: inhibitors of human 12S-lipoxygenase ALOX12; Potency, µM (series often up to 108 µM), without a hit: at the highest dose activity change, negative = inhibition, hits mostly inhibitors; purified 12hLO, xylenol orange hydroperoxide absorbance; 580,000 tested, 1.1% active; P18054; note: % is set by controls: 0 for no effect and ±100 for the full control effect
# Target sequence (P18054 whole entry, looked up): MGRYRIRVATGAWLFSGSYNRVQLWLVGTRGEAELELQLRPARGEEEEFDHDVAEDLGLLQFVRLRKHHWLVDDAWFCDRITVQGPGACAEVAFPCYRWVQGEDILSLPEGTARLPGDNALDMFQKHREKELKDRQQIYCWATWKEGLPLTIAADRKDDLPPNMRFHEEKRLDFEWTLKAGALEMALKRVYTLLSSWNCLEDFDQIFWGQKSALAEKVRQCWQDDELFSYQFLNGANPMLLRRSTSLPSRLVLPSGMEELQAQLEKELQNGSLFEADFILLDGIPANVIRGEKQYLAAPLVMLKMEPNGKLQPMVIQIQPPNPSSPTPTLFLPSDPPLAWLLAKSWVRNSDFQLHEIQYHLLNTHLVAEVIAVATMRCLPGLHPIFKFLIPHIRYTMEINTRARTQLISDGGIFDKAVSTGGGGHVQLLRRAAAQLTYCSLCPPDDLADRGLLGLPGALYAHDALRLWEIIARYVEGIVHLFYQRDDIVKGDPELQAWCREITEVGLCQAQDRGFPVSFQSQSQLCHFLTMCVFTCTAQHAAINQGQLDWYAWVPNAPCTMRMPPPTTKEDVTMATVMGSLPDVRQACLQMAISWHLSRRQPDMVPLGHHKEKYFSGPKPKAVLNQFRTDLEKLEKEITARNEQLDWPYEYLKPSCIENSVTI
#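 Hydroperoxide product was detected by ferrous iron/xylenol orange as the 573 to 405 nm absorbance ratio. Arachidonic acid at 40 uM (final) was turned over for 30 min at room temperature by 150 nM human 12hLO, pH 7.0 Hepes buffer, after 15 min compound preincubation.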
# EPAC2 antagonist: blocks human EPAC2 exchange factor | Q8WZA2 | Potency, µM (titrated, usually from 114 µM), for inactives: top-dose activity, negative = inhibition, hits mostly inhibitors | AID 720708 | EPAC2 GEF exchange of Rap1B-BODIPY-GDP, fluorescence | 360,000 tested, 0.18% active; note: % is set by controls: 0 for no effect and ±100 for the full control effect; nearly all actives have a fitted effect of over 45% in size
# EPAC1 antagonist: blocks human EPAC1 exchange factor. O95398. EPAC1 GEF assay, Rap1b-BODIPY-GDP exchange fluorescence. Potency, µM (series often up to 115 µM), for the others: at the highest dose activity change, negative = inhibition, most hits filed as inhibitors. 360,000 tested, 0.14% active. AID 720709;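 note: plate controls were vehicle for no effect and positive control for full effect; nearly all actives have a fitted effect of over 50% in size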
# EPAC2 ag: agonists of human EPAC2 (RAPGEF4) | EPAC2 activation, biochemical qHTS; response scale: 100% = 6.5 mM cAMP response | Potency, µM (doses to about 154 µM), for the others: top-dose activation, actives largely listed as activators | 360,000 tested, 0.079% active; note: nearly all actives have a fitted effect of over 50% in size
#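 Nucleotide exchange monitored as fluorescence drop when BODIPY-GDP leaves Rap1B. Reaction: 100 nM EPAC2, 250 nM RAP1B-BODIPY-GDP, 50 uM GDP, room temperature, kinetic read over 30 min. Activity expressed relative to 6.5 mM cAMP.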
# USP1-UAF1 inh: inhibitors of human USP1/UAF1 deubiquitinase | Potency, µM (top dose mostly 57.1 µM), for the others: at the highest dose activity change, negative = inhibition, most hits filed as inhibitors | recombinant USP1/UAF1, Ub-Rhodamine cleavage fluorescence | O94782 | 390,000 tested, 0.23% active; note: % is set by controls: 0 for no effect and ±100 for the full control effect; nearly all actives have a fitted effect of over 60% in size
#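 1 nM enzyme complex + cpd, 15 min RT; start with Ub-Rho 150nM final; kinetic fluorescence ex 480/em 540, 6 reads q60 s. Buffer 50mM HEPES pH 7.8, 0.5mM EDTA, 0.1 mg/ml BSA, 1mM TCEP, 0.01% Tween-20.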
# An asterisk follows results filed as active; ? = inconclusive; / = not tested or not shown; ! = repeats disagree; [ ] = remark or other dose. Sampled rows, rich in hits. Any-hit rate of the full collection: about 1.3%. Calls come from the whole dose curve; as a rule, active = well fitted curve in the direction sought with a large enough effect; inconclusive = small, poorly fitted or top-dose-only effect, or another doubt; inactive = no such curve, though single readings can be large; an effect the other way counts as inactive or inconclusive. Potency is the fitted concentration of half-maximal effect.
SMILES,EPAC1 agonist,ALOX12 inh,EPAC2 antagonist,EPAC1 antagonist,EPAC2 ag,USP1-UAF1 inh
COc1ccccc1NC(=O)c1cc2cc(C)ccc2n1C,/,-22%,/,/,/,/
Cc1nc2ccc(C(=O)NCCCN3CCCCC3)cc2nc1C,/,-14%,/,/,/,/
Cc1ccc(C(=O)c2c(C)oc3c2C(=O)C(=O)c2ccccc2-3)cc1,15%,/,4%,-15%,-2%,14µM*
O=C(CN1C(=O)NC(c2ccc(Cl)cc2)C2=C1COC2=O)Nc1cccc(Br)c1 (centres undefined),/,10µM*,/,/,/,/
COc1ccc2c(c1)c1ncn(CCN3CCCC3)c(=O)c1n2C,-2%,-3%,8%,3%,-5%,-13%
Clc1ccc(CN2CCC[C@H]2c2nc(-c3ccc(N4CCOCC4)nc3)no2)cc1,/,23%[176 µM],/,/,/,/
CCCCN(CC)C(=O)COc1ccccc1C#N,/,0%,/,/,/,/
CCC(Oc1ccccc1)C(=O)Nc1ccccc1N1CCCC1 (centres undefined),9%,/,50µM*,-25%,13%,-19%
O=C(NCCc1ccc(F)cc1)c1ccccn1,/,5%,/,/,/,/
COc1ccccc1/C=C/C=c1\sc2nc(=O)c(Cc3ccccc3)nn2c1=O,8%,?,6%,35µM*,?,-16%
COCCN1C(=O)/C(=C/c2ccc(N3CCCC3)cc2)SC1=S,?,?,2%,-20%,20µM*,5µM*
Cc1cc(Cl)cc2sc(=S)[nH]c12,8%,11µM*,-3%,6%,2%,-4%
Cc1c(O)ccc2c(CSc3nnc(N4CCCC4)s3)cc(=O)oc12,/,23%,/,/,/,/
COc1ccc(C(CC(=O)c2ccc(C)cc2)Sc2ccccc2N)cc1 (centres undefined),1%,50µM*,?,-6%,-1%,-11%
COc1cc(-c2nn3c(C4CCCCC4)nnc3s2)cc(OC)c1OC,-7%,25µM*,-4%,-12%,-4%,1%
Clc1ccccc1CN1CCC(Cc2ccccc2)CC1,-3%,?,-1%,-18%,8%,-3%
CCOc1ccc(C2C(C(=O)c3ccc(C)o3)=C(O)C(=O)N2c2cc(C)on2)cc1OC (centres undefined),2%,25µM*,-1%,-5%,2%,-16%
COc1ccc(C2C(C(C)=O)=C(C)N=c3s/c(=C\c4cc(C)n(C)c4C)c(=O)n32)c(OC)c1 (centres undefined),26%,?,54%,-7%,?,18µM*
CN(C)Cc1ccccc1-c1cc(Nc2ccccc2)ncn1,/,-9%,/,/,/,/
CCCn1c(=O)[nH]c(=O)c2c1nc(-c1ccc(C#N)cc1)n2CCN1CCOCC1,/,28µM*,/,/,/,/
Cc1cc(C)nc(SCC(=O)c2ccc(O)c(O)c2)n1,1%,8.9µM*,0%,-8%,18%,16%
CCC[C@H]1[C@@H](NS(=O)(=O)c2ccc(C)cc2)CC[C@@]23CCCN2C(=O)CCC[C@@H]13,/,6%,/,/,/,/
CCN(CC)c1ccc(-c2sc(Nc3ccccc3)n[n+]2-c2ccc(F)cc2)cc1,-6%,?,14%,24%,8%,?
CCCCCCCCCCCCCCCC[N+](C)(C)Cc1ccc(F)cc1,21%,45µM*,-15%,-22%,-1%,-26%
COc1cc(C(C)=O)ccc1OCC(O)CN1CCN(c2ccc(C)cc2C)CC1 (centres undefined),4%,-2%,-5%,-2%,8%,-13%
SMILES,EPAC1 agonist,ALOX12 inh,EPAC2 antagonist,EPAC1 antagonist,EPAC2 ag,USP1-UAF1 inh
NC(=O)c1ccsc1NS(=O)(=O)c1ccc([N+](=O)[O-])cc1,/,14µM*,/,/,/,/
COC(=O)c1ccc2nc(-c3cccc(Cl)c3)c(Cc3cccc(Cl)c3)n2c1,1%,?,-14%,-10%,6%,/
O=C(c1ccc(F)cc1)N1CCN(c2cn[nH]c(=O)c2Cl)CC1,/,3%,/,/,/,/
O=c1oc2ccccc2cc1-c1ccccc1,7%,2%,4%[57.1 µM],?,15%,-9%
N#Cc1c(-c2ccccc2)nc(SCc2ccc(Cl)cc2)[nH]c1=O,-15%,?,?,79µM*,-2%,?
O=C(OCCc1ccccc1)c1cc(O)c(O)c(O)c1,-8%,2.8µM*,-8%,-13%,-9%,-20%
O=C(Nc1cccc2cccnc12)c1cccc(Cl)c1Cl,/,2%,/,/,/,/
Cc1ccc2c(Cl)c(Cc3ccccc3)c(=S)[nH]c2n1,-3%,32µM*,-15%,-5%,13%,-15%
Cc1cccc(N/N=C/c2ccccc2O)c1,1%,40µM*,0%,-14%,8%,-3%
CCCC(=O)Oc1c(Sc2ccc(Cl)cc2)c(C)nn1-c1ccccc1,/,45µM*,/,/,/,?
CCCCN(Cc1cc2cc(C)ccc2[nH]c1=O)C(=O)c1ccc(OC)c(OC)c1,/,1%,/,/,/,/
CC1CCCC(NC(=O)c2cncc(Br)c2)C1 (centres undefined),/,-35%,/,/,/,/
O=C(CCc1cccnc1)Nc1ccccc1,/,-9%,/,/,/,/
CN(C)c1ccc(/C=C/C(=O)c2ccc3c(c2)OCO3)cc1,63µM*,?,59%,89%,100µM*,25µM*
CN(CCOc1ccc(Cl)cc1)Cc1nc(N)nc(N)n1,/,43%,/,/,/,/
O=CNc1cc(-c2cccc(O)c2)cn2c(-c3ccc(F)cc3)cnc12,-1%,45µM*,6%,-2%,18%,/
COc1ccc(NS(=O)(=O)c2ccc(NC(=S)NC(=O)c3ccc(Br)cc3)cc2)nn1,15%,25µM*,-2%,-3%,2%,-14%
Cc1ccc(/C=C/C(=O)c2ccc(C)o2)o1,/,-61%,/,/,/,/
CC(C)NC(=S)NC(=O)c1ccc(-c2ccccc2)cc1,14%,16µM*,-3%,0%,?,-12%
CCC(c1cccs1)N1C(=O)[C@H]2CN(S(=O)(=O)c3cccc(Cl)c3)C[C@H]2C1=O (some centres undefined),/,32µM*,/,/,/,/
COc1ccc2[nH]c(C[C@@H]3C[C@@H](C(C)C)[C@H](CNCc4cccnc4)C=C3C)nc2n1,/,43%[176 µM],/,/,/,/
O=C(O)CSc1cc(NS(=O)(=O)c2ccc(Br)cc2)c2ccccc2c1O,26%,?,?,56µM*,15%,35µM*
